Assay results: PubChem BioAssay (NCI)
“And” between values parts separate entries of the source, which are not always exact repeats. Equal values may be shown once. About 83,000 compounds went through this panel and 20% of them were active in at least one assay; those are over-represented in the sample as a whole.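 Percent growth is the endpoint: 0 to 100 indicates growth inhibition (40 means 60% inhibition), 0 means no net growth, and negative values indicate cell death.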 The source made the active and inactive calls. Rule for the calls: active = growth percent below 10; inactive = the rest.

Columns and labels:
Assay in all cases: NCI-60 one-dose screen, 48 h (100 = growth as untreated, 0 = no growth, -100 = all killed)
[1] = test system: DU-145 prostate
[2] = test system: K-562 leukemia
[3] = test system: MALME-3M melanoma
[4] = test system: MDA-MB-231 breast
[5] = test system: RXF 393 renal
[6] = test system: SF-268 CNS
[7] = test system: SF-295 CNS
[8] = test system: SF-539 CNS
[9] = test system: UACC-257 melanoma; settings: 10 µM unless noted
[10] = test system: M14 melanoma; settings: 10 µM unless noted

Measured: growth

Cc1cc2nc3ccc(=[N+](C)C)cc-3sc2cc1N
4.64% (active) and 15.1% (inactive): [7]; 10 µM unless noted
inactive: [5]; 10 µM unless noted 51.6% and 36% | [9] 24.9% and 61.4%
active: [1]; 10 µM unless noted 3.25% and -41.6% | [2]; 10 µM unless noted 7.3% | [3]; 10 µM unless noted -47.8% and -3.68% | [4]; 10 µM unless noted -18.8% and -10.4% | [6]; 10 µM unless noted -8.64% and -29.4% | [8]; 10 µM unless noted -39.6% and 3.1% | [10] -26.3% and 8.5%

O=C(O)c1c2c(nc3ccccc13)Cc1ccccc1-2
inactive: [1]; 10 µM unless noted 108% and 94.4% | [2]; 10 µM unless noted 115% and 99.1% | [3]; 10 µM unless noted 105% and 86.8% | [4]; 10 µM unless noted 107% and 102% | [5]; 10 µM unless noted 182% and 114% | [6]; 10 µM unless noted 95.4% and 86.9% | [7]; 10 µM unless noted 104% and 81.9% | [8]; 10 µM unless noted 116% and 91.4% | [9] 85.8% and 103%

COc1ccc(CCN=Cc2ccc(Cl)cc2)cc1OC
inactive: [1]; 10 µM unless noted 106% | [2]; 10 µM unless noted 122% | [3]; 10 µM unless noted 135% | [4]; 10 µM unless noted 109% | [5]; 10 µM unless noted 177% | [6]; 10 µM unless noted 99.5% | [7]; 10 µM unless noted 121% | [8]; 10 µM unless noted 111% | [9] 109%

CN(C)C(=N)N=C(N)N
101% (inactive) and -7.3% (active): [5]; 10 µM unless noted
108% (inactive) and -0.171% (active): [9]
inactive: [1]; 10 µM unless noted 120% | [2]; 10 µM unless noted 130% | [3]; 10 µM unless noted 116% and 269% | [4]; 10 µM unless noted 95.8% and 114% | [6]; 10 µM unless noted 99.9% and 103% | [7]; 10 µM unless noted 113% and 178% | [8]; 10 µM unless noted 98.5% and 109%

CCOC(=O)c1ccc(C(=N)N)cc1
inactive: [1]; 10 µM unless noted 106% | [2]; 10 µM unless noted 101% | [3]; 10 µM unless noted 108% | [4]; 10 µM unless noted 120% | [5]; 10 µM unless noted 95.4% | [6]; 10 µM unless noted 104% | [7]; 10 µM unless noted 101% | [8]; 10 µM unless noted 105% | [9] 96.8%

O=C(c1ccccc1)C1(Br)CCCCC1
inactive: [1]; 10 µM unless noted 105% | [2]; 10 µM unless noted 98% | [3]; 10 µM unless noted 95.1% | [4]; 10 µM unless noted 94.3% | [5]; 10 µM unless noted 113% | [6]; 10 µM unless noted 92% | [7]; 10 µM unless noted 93.4% | [8]; 10 µM unless noted 93.5% | [9] 98.7%

Oc1ccc(O)c(-c2ccccc2)c1
inactive: [1]; 10 µM unless noted 77.6% | [2]; 10 µM unless noted 30.4% | [3]; 10 µM unless noted 84.6% | [4]; 10 µM unless noted 66% | [5]; 10 µM unless noted 73.8% | [6]; 10 µM unless noted 53.7% | [7]; 10 µM unless noted 17.7% | [8]; 10 µM unless noted 46.3% | [9] 88.4%

Cc1ccc(C(=O)c2ccc(C)cc2)cc1
inactive: [1]; 10 µM unless noted 102% and 103% | [2]; 10 µM unless noted 103% and 110% | [3]; 10 µM unless noted 108% and 93.2% | [4]; 10 µM unless noted 103% and 106% | [5]; 10 µM unless noted 88% and 95.8% | [6]; 10 µM unless noted 94.8% and 98% | [7]; 10 µM unless noted 94.4% and 103% | [8]; 10 µM unless noted 85.3% and 97.6% | [9] 92.6% and 114%

O=c1ccn2c(n1)OC1CC2OC1COC(c1ccccc1)(c1ccccc1)c1ccccc1 (stereo not drawn)
inactive: [1]; 10 µM 115% | [1]; 100 µM 99.1% | [2]; 10 µM 102% | [2]; 100 µM 50.4% | [3]; 10 µM 119% | [3]; 100 µM 95% | [4]; 10 µM 111% | [4]; 100 µM 82.1% | [5]; 10 µM 107% | [5]; 100 µM 75.8% | [6]; 10 µM 119% | [6]; 100 µM 76.3% | [7]; 10 µM 118% | [7]; 100 µM 67.1% | [8]; 10 µM 110% | [8]; 100 µM 48.8% | [9] 93.8% [100 µM]

CC(C)=NOC(C)C(=O)O (stereo not drawn)
inactive: [1]; 10 µM unless noted 147% | [2]; 10 µM unless noted 76.5% | [3]; 10 µM unless noted 112% | [4]; 10 µM unless noted 99.8% | [5]; 10 µM unless noted 116% | [6]; 10 µM unless noted 101% | [7]; 10 µM unless noted 93.1% | [8]; 10 µM unless noted 102% | [9] 92.9%

CCOC(=O)C1=C(C)NC(C)=C(C(=O)OCC)C1
inactive: [1]; 10 µM unless noted 109% and 110% | [2]; 10 µM unless noted 127% and 110% | [3]; 10 µM unless noted 110% and 99.7% | [4]; 10 µM unless noted 93.5% and 117% | [5]; 10 µM unless noted 103% | [6]; 10 µM unless noted 104% and 111% | [7]; 10 µM unless noted 82.6% and 95.7% | [8]; 10 µM unless noted 90.8% and 95.6% | [9] 105% and 102%
